# Compound activity deposited in PubChem BioAssay by several laboratories.
# GDH-TPI counter-1: GDH-TPI coupled enzyme inhibition counter-screen. GDH-TPI coupled enzyme counterscreen, NADH absorbance. inhibition, % at 4.8 µM. 1.2% of 360,000 active. AID 588335; in the data active = inhibition above about 30%
# Mtb BioA inh: BioA (M. tuberculosis) enzyme inhibition; purified M. tuberculosis BioA enzyme, plate reader; inhibition, % at 9.99 µM; 0.096% of 360,000 active; in the data active = inhibition above about 40%
# FBA Mtb inh: inhibitors of M. tuberculosis fructose-bisphosphate aldolase. P9WQA3. purified M. tuberculosis FBA, fluorescence read-out. inhibition, % at 1 µM. 2.3% of 360,000 active. AID 588726
# Target sequence (P9WQA3 whole entry, looked up): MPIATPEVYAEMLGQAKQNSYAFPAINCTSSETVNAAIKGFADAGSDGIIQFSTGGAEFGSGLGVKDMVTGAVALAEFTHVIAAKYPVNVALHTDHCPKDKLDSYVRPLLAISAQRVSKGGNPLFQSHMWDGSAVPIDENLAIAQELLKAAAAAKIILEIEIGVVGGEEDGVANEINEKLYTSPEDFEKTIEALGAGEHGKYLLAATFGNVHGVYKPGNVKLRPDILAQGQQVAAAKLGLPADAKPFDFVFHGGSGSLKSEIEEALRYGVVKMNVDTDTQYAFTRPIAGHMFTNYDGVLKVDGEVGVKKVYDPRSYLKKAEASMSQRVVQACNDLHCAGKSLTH
# Vc quorum ag: induces V. cholerae light production without autoinducers. V. cholerae BH1578 lux reporter, luminescence, 6 h. activation, % at 18.7 µM. 0.16% of 350,000 active. AID 588436; in the data active = activation mostly above about 9.7%, no sharp cut-off
# Mtb FBA confirm: Mtb FBA inhibition, confirmed | shares compounds with FBA Mtb inh | purified M. tuberculosis FBA, fluorescence read-out | inhibition, % at 1 µM | 78% of 5,600 active
# GDH-TPI counter-2: counter-screen for M. tuberculosis FBA inhibitors: GDH-TPI coupled enzyme inhibition. shares compounds with FBA Mtb inh. GDH-TPI coupled enzyme counterscreen, fluorescence. inhibition, % at 1 µM. 81% of 5,600 active. AID 652141; in the data active = inhibition above about 10%
# A number is an active result; i = inactive; nt = not tested or not shown; + = active, no number. Sampled rows, rich in hits. Any-hit rate of the full collection: about 3%. Cut-off read from the data, not from the text of the source, unless noted: active = inhibition above about 27%; inactive = the rest.
SMILES,GDH-TPI counter-1,Mtb BioA inh,FBA Mtb inh,Vc quorum ag,Mtb FBA confirm,GDH-TPI counter-2
Cn1cc(C(=O)N2CCN(C(=O)c3ccco3)CC2)c2c3ccccc3n(C)c2c1=O,i,i,37,i,i,i
Clc1ccccc1-c1nnc2sc(-c3ccc4c(c3)OCO4)nn12,i,i,28,i,+,+
O=S(=O)(N[C@H]1CC[C@@H](CCn2cc(-c3cccc(F)c3)nn2)O[C@@H]1CO)c1ccc(Cl)cc1,nt,i,nt,nt,nt,nt
Cn1c(=O)n(C)c2cc(S(=O)(=O)Nc3ccccc3C(=O)O)ccc21,i,i,29,i,+,+
CCN(CC)c1ccc2ccc(=O)oc2c1,i,nt,53,i,74,67
CCCNC(=O)Nc1ccc2c(c1)OC[C@H](C)N(CCC(F)(F)F)C[C@H](C)[C@H](OC)CN(C)C2=O,nt,i,nt,nt,nt,nt
CN(C)C=NC(=O)c1ccc(N2CCN(c3ncc(C(F)(F)F)cc3Cl)CC2)cc1,i,i,i,i,nt,nt
Cc1ccc2[nH]c(=O)c3cc(C(=O)N(C)Cc4ccco4)sc3c2c1,i,i,51,i,187,135
CCCN(C)C[C@H]1Oc2ncc(C#Cc3ccc(OC)cc3)cc2C(=O)N([C@H](C)CO)C[C@H]1C,nt,i,nt,nt,nt,nt
COc1cc(-c2c(C#N)c(N)nc3c2CCCC3)ccc1O,i,i,i,i,nt,nt
O=C(CNc1n[nH]c(=O)[nH]c1=O)N/N=C/c1cccnc1,i,nt,i,i,nt,nt
CCC(=O)Nc1ccc2c(c1)C(=O)N(C)[C@@H]1CC[C@@H](CC(=O)NC3CCCC3)O[C@@H]1CO2,nt,i,nt,nt,nt,nt
CN1C(=O)c2cc(NC(=O)C3CC3)ccc2OC[C@H]2O[C@H](CC(=O)NCCN3CCCC3)CC[C@H]21,nt,i,nt,nt,nt,nt
CNc1ccc2ncc(-c3ccc(OC)c(OC)c3)n2n1,i,i,43.7,i,i,i
CCOC(=O)c1c(NC(=O)COC(=O)c2nccnc2N)sc2c1CCC2,i,i,45,i,124,93
Cc1ccc(-n2c(O)c(C=NC3CCS(=O)(=O)C3)c3ccccc3c2=O)c(C)c1 (stereo unspecified),i,nt,i,i,nt,nt
COc1ccc(-c2nc3n(c2C)Cc2ccccc2-3)cc1,i,nt,111,i,101,93
Clc1ccccc1-c1nnc(-c2ccc3c(c2)OCO3)o1,i,i,33,i,93,63
CCN(CC)c1ccc2c(C)cc(=O)oc2c1,i,i,108,i,125,88
C[C@@H]1CN([C@H](C)CO)C(=O)c2ccccc2-c2ccccc2CO[C@H]1CN(C)S(=O)(=O)c1ccccc1,nt,i,nt,nt,nt,nt
CC1C2CCC(C2)C1OC(=O)c1ccccc1C(=O)O (stereo unspecified),i,nt,i,i,nt,nt
O=c1nc2c(-c3ccccc3F)n[nH]n2c2ccccc12,i,i,49,i,77,57
Cc1cccc(S(=O)(=O)N2CCCCN3[C@@H](CO)[C@@H](c4ccc(-c5cccnc5)cc4)[C@@H]3C2)c1,nt,i,nt,nt,nt,nt
N#Cc1nc(-c2ccc(Cl)cc2)oc1NCCc1ccccn1,31,i,28,i,88,82
O=C(NCCCN1CCOCC1)[C@@H]1N[C@@H]2c3ccc(C4=CCCC4)c(=O)n3C[C@@H]2[C@H]1CO,nt,i,nt,nt,nt,nt
SMILES,GDH-TPI counter-1,Mtb BioA inh,FBA Mtb inh,Vc quorum ag,Mtb FBA confirm,GDH-TPI counter-2
CCc1nc2sc(C#N)c(N)c2c2c1CCCC2,i,i,48.6,i,+,171.0
Cn1ncn2c(=O)c3c(nc12)-c1ccccc1CC31CCCC1,i,nt,43.7,i,+,+
C[C@@H]1CN([C@@H](C)CO)C(=O)Cc2cc(N(C)C)ccc2O[C@H]1CN(C)C(=O)Nc1ccccc1,nt,i,nt,nt,nt,nt
Cc1nc2cc3ccccc3cc2c(=O)[nH]1,i,i,67,i,i,i
COCCSc1nc(N)c2c3c(sc2n1)CN(C)CC3,i,nt,52.3,i,70.2,48.4
O=C(C[C@H]1CC[C@@H]2[C@H](COC[C@H](O)CN2Cc2ccc(C(F)(F)F)cc2)O1)NCCc1ccccc1,nt,i,nt,nt,nt,nt
CCc1nnc(NS(=O)(=O)c2ccc(NC(=O)c3ccccc3O)cc2)s1,i,i,73,i,35,26
CC(C)CC#Cc1ccc2c(c1)O[C@H](CN(C)C(=O)CC1CC1)[C@@H](C)CN([C@H](C)CO)S2(=O)=O,nt,i,nt,nt,nt,nt
CN(C)Cc1c(O)ccc2c(=O)c(-c3ccc(Cl)cc3)coc12,i,i,45.7,i,42.8,30.5
COc1ccc(-c2cc(C(F)(F)F)n3nc(C(=O)NCCN4CCOCC4)cc3n2)cc1,i,i,39.2,i,i,i
CCOC(=O)/C(C#N)=C1/C=Nc2ccccc2N1,i,i,i,i,nt,nt
CCN1CCN(C(=O)c2cn(CCOC)c(=O)c3c2c2ccccc2n3C)CC1,i,nt,48,i,171,129
C/C=C(/C)C(=O)O[C@@H]([C@H](O)c1cc2ccc(=O)oc2cc1OC)C(C)(C)O[C@@H]1O[C@H](CO)[C@@H](O)[C@H](O)[C@H]1O,i,i,58.8,i,161.1,146.4
COc1cc2occc2c2oc(=O)ccc12,i,i,i,i,nt,nt
CN(C)c1ccc2c(c1)[C@H]1C[C@H](CC(=O)NCc3ccc(Oc4ccccc4)cc3)O[C@H](CO)[C@H]1O2,nt,i,nt,nt,nt,nt
CC1(C)CC(=O)C(C=Nc2ccc(O)cc2)=C(O)C1,i,i,i,i,nt,nt
O=C1NC(C2CC3C=CC2C3)Nc2ccccc21 (stereo unspecified),i,i,63,i,+,172
CO[C@H](CN(C)S(=O)(=O)c1ccc(F)cc1)[C@@H](C)CN([C@H](C)CO)S(=O)(=O)c1cccc(Cl)c1,nt,i,nt,nt,nt,nt
Fc1cccc(NC(=S)Nc2cccc3ccccc23)c1,i,i,67,i,+,+
O=C(C[C@@H]1CC[C@H](NC(=O)CCN2CCCCC2)[C@H](CO)O1)Nc1ccc(-c2ccccc2)cc1,nt,i,nt,nt,nt,nt
N#Cc1nc(-c2ccc(Cl)cc2)oc1NCc1cccc2c1OCO2,i,i,27,i,110,89
CSCC[C@H](NC(=O)COc1ccc(Cl)cc1)C(=O)N1CCC2(CC1)NCCc1[nH]cnc12,i,i,59,i,120,111
CCC(=O)Nc1ccc2c(c1)OC[C@@H](C)N(Cc1nccs1)C[C@@H](C)[C@@H](OC)CN(C)C2=O,nt,i,nt,nt,nt,nt
Oc1ccccc1C1=NN(c2ccccc2)C(c2ccc(F)cc2)C1 (stereo unspecified),i,i,i,i,nt,nt
CC(C)OCCCn1c(=NC(=O)c2ccncc2)c(C#N)cc2c(=O)n3ccccc3nc21,i,i,i,i,nt,nt
